Measurements reported in publication PMC5540273 (PLoS ONE, 2017).

Experiments:
Conditions in all cases: concentration: 1 μM, replicates: in singlicate; n = 1
[1] = test system: AAK1
[2] = test system: ABL1-nonphosphorylated
[3] = test system: ABL1-phosphorylated
[4] = test system: ABL2
[5] = test system: ACVR1B
[6] = test system: ACVR1
[7] = test system: ACVR2A
[8] = test system: ACVR2B
[9] = test system: ACVRL1
[10] = test system: T1, ADCK3
T1 construct: gene CABC1
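Also: KINOMEscan kinase panel screen.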

| Compound | %Inh [1] | %Inh [2] | %Inh [3] | %Inh [4] | %Inh [5] | %Inh [6] | %Inh [7] | %Inh [8] | %Inh [9] | %Inh [10] |
| --- | --- | --- | --- | --- | --- | --- | --- | --- | --- | --- |
| CN(C)CCNS(=O)(=O)c1ccc(-c2ccnc3[nH]ccc23)cc1 [GSK977620] | 21% | 0% | 0% | 8% | 6% | 0% | 0% | 0% | 0% | 10% |
| COC(=O)Nc1nc2ccc(Oc3ccc(NC(=O)Nc4cc(C(F)(F)F)ccc4F)cc3)cc2[nH]1.Cl [GW654607] | 17% | 99.4% | 57% | 94% | 0% | 0% | 0% | 0% | 0% | 1% |
| Cc1ccc(NC(=O)c2cccc(N3CCCCC3)c2)cc1-c1ccc(C(=O)NCC2CC2)cc1 [GSK1917008] | 0% | 0% | 0% | 25% | 0% | 14% | 6% | 10% | 2% | 27% |
| Nc1ncnc2scc(-c3ccc(NC(=O)Cc4cc(F)ccc4F)cc3)c12.O=C(O)C(F)(F)F [SB-731254-M] | 10% | 80% | 50% | 9% | 14% | 0% | 24% | 1% | 0% | 16% |
| O=C(Nc1n[nH]c2cc(-c3cccs3)ccc12)C1CC1 [SB-731284] | 73% | 81% | 61% | 0% | 0% | 0% | 0% | 17% | 0% | 0% |
| O=C(Nc1c(F)cccc1F)c1cc(C(=O)c2ccccc2F)c[nH]1 [GSK1326180] | 0% | 0% | 0% | 0% | 20% | 0% | 0% | 0% | 9% | 11% |
| NCCC(NC(=O)c1cc(Br)c(-c2ccnc3[nH]ccc23)s1)c1ccccc1.O=C(O)C(F)(F)F.O=C(O)C(F)(F)F (stereo not shown) [GSK1307810] | 66% | 0% | 0% | 8% | 43% | 15% | 0% | 0% | 0% | 52% |
| CCNc1nccc(-c2c(-c3ccc(F)cc3)ncn2C2CCN(C)CC2)n1 | 20% | 30% | 7% | 0% | 0% | 0% | 0% | 0% | 0% | 12% |
| CN(c1ccc(NC(=O)N2CCN(CCCN3CCOCC3)CC2)cc1)c1ccnc(Nc2ccc(CS(C)(=O)=O)cc2)n1.Cl [GW830899] | 55% | 72% | 60% | 8% | 0% | 0% | 23% | 45% | 0% | 3% |
| Nc1cccc(-c2ccc3c(N)n[nH]c3c2)c1 [GSK2193613] | 55% | 34% | 37% | 21% | 0% | 11% | 0% | 19% | 0% | 3% |
| Cc1ccc(O)cc1Nc1ccnc2ccc(C(C)(C)C)cc12 [GW856805] | 10% | 98.1% | 99.6% | 90.2% | 24% | 24% | 8% | 62% | 1% | 0% |
| Cn1cc(-c2cnc(N)c3c(-c4ccc5c(c4)CCN5C(=O)Cc4ccccc4)csc23)cn1 [GSK2593074] | 0% | 99.7% | 89% | 81% | 9% | 7% | 0% | 0% | 0% | 7% |
| Cc1cccc(Nc2nc(NCCN)ncc2C(N)=O)c1 [GSK1292139] | 78% | 5% | 28% | 0% | 0% | 0% | 0% | 0% | 0% | 5% |
| N#Cc1cnc2cc(-c3cnc(CNCCN4CCOCC4)s3)ccc2c1Nc1ccc(Oc2ccccc2)cc1 [GW664114] | 31% | 97.4% | 49% | 58% | 0% | 0% | 0% | 0% | 0% | 0% |
| COc1cccc(NC(=O)NCCNc2ccnc(Nc3ccc(F)cc3)n2)c1 [GSK1379879] | 0% | 0% | 0% | 6% | 0% | 0% | 0% | 0% | 0% | 14% |
| COc1cccc(C2=C(Nc3cccc(O)c3)C(=O)NC2=O)c1 [SB-390771] | 38% | 0% | 4% | 10% | 0% | 18% | 0% | 6% | 0% | 5% |
